# Results: PubChem BioAssay (NCI)
# “And” between values parts separate entries of the source, which are not always exact repeats. Identical values can stand only once. The panel holds about 83,000 compounds, 20% with a hit somewhere; the sample as a whole holds those more often.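 The endpoint reported here, percent growth, reads 100 for growth as untreated, 0 for no net growth and -100 for all cells dead.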 The source made the active and inactive calls. The calls were made as follows: active = growth percent below 10; inactive = the rest.
# System: MDA-MB-468 breast
# Test: NCI-60 one-dose screen, 48 h (100 = growth as untreated, 0 = no growth, -100 = all killed)
# Conditions: 10 µM unless noted
row,Compound,growth
1,CN(C)CCCOc1ccccc1NC1=C(Cl)C(=O)C(Nc2ccccc2OCCCN(C)C)=C(Cl)C1=O,-60.6% (active)
2,CCOC(=O)c1cnn2c(-c3ccc(Cl)cc3)nc(NCc3ccccc3)nc12,84.8% (inactive)
3,COc1cc2c(cc1NC(=O)C(Cl)Cl)-c1ccc(NC(=O)C(Cl)Cl)cc1C2,-58.3% (active)
4,C=C1C(=O)O[C@H]2[C@H]1CC/C(COC(=O)C(=O)c1c[nH]c3ccc(Cl)cc13)=C\CC[C@@]1(C)O[C@@H]21,-67.3% (active)
5,CCCCCCCCCCCCCCCC[N+](C)(C)CCN(Cc1ccc(OC)cc1)c1ncccn1,-49.2% (active) and -52.1% (active)
6,C#CCC#CCN1CCC[C@H]1C(=O)NCC(=O)OC,99.1% (inactive)
7,C/C(=N\Nc1ccc(Cl)cn1)c1ccc2ccccc2n1,-20.3% (active)
8,C#Cc1cccc(NC(=O)c2ccc(NC(=O)CCl)cc2)c1,-34.6% [8.25 µM] (active)
9,C=C1C(=O)O[C@H]2[C@H]1CC/C(COC(=O)NCc1c[nH]c3ccc(Br)cc13)=C\CC[C@@]1(C)O[C@@H]21,-58% (active)
10,CCCCNc1nnc2n(Cc3ccccc3)c(=O)c3c4c(sc3n12)CCCC4,34.7% (inactive)
11,S=c1[nH]nc2ccccn12,98.2% (inactive)
12,O=C(CCN1CCCC1)Nc1ccc2c(Nc3ccccc3)c3ccccc3nc2c1,-14.9% (active)
13,C1=C\COCc2cc(ccc2OCCN2CCCC2)Nc2nccc(n2)-c2cccc(c2)COC/1,-53.7% (active)
14,O=C(Nc1cc(Cl)cc2c1-c1ccc(Cl)cc1C2O)C(Cl)Cl (stereo not given),-3.77% (active)
15,COc1cc(NC(=O)c2cc(O)c(CC=C(C)C)c(O)c2)cc2c1O[C@]1(C)CC[C@@H](O)C(C)(C)[C@H]1C2,30.8% (inactive)
16,O=C(CSc1nc2ccccc2c(=O)n1-c1ccccc1)Nc1ccc(S(=O)(=O)Nc2nccs2)cc1,56.4% (inactive)
17,CCOC(=O)Cn1nnc(-c2ccc(OCc3ccccc3F)cc2)n1,90.4% (inactive)
18,CCc1cccc2c1S/C(=C/c1ccc(OC)cc1)C2=O,27.3% (inactive)
19,CNC(=O)c1cc(Oc2cccc3nc(Nc4ccc(F)c(Cl)c4)ccc23)ccn1,6.51% (active)
20,C[C@]12CCc3c(ccc4cc(O)ccc34)[C@@H]1C[C@H](O)[C@@H]2O,100% (inactive)

row,Compound,growth
1,O=S(=O)(NCCCNc1nccc(-c2c(-c3cccc(O)c3)nc3occn23)n1)c1ccc(Cl)cc1,105% (inactive)
2,O=C(c1ccccc1)c1c(/C=C/c2ccccc2)c2ccccc2[nH]c1=O,94.5% (inactive)
3,C=C1C(=O)O[C@H]2[C@H]1CC/C(COC(=O)NCCc1cccc(OC)c1)=C\CC[C@@]1(C)O[C@@H]21,18.9% (inactive)
4,O=C1/C(=C/c2ccc(Cl)cc2)SC(=Nc2ccc(Cl)cc2)N1Cc1nc2ccccc2[nH]1,78.6% (inactive)
5,N#C/C(=C\c1ccc(-c2ccc(Br)cc2)o1)c1nc(-c2cccs2)cs1,6.37% (active)
6,CCCCCOC(=O)Nc1nc(=O)n(C2O[C@H](C)[C@@H](O)[C@H]2O)cc1F (stereo not given in full),99.1% (inactive)
7,CCOC(=O)c1c2c(n3ccc(NC(=O)OC(C)(C)C)cc13)C(=O)c1ncccc1C2=O,-29% (active)
8,[2H]c1cc2c(c([2H])c1F)/C(=C/c1[nH]c(C)c(C(=O)NCCN(CC)CC)c1C)C(=O)N2,118% (inactive)
9,COc1ccc(C2NC3=C(CCCC3)C(C#N)(C#N)C2(C#N)C#N)cc1 (stereo not given),58% (inactive)
10,COC(=O)CCCCCCCCC(C)c1ccc(C(C)=O)cc1 (stereo not given),110% (inactive)
11,COc1ccc(NC(=O)c2ccc(Nc3ncnc4c3cnn4-c3cccc(F)c3)cc2)cc1,100% (inactive)
12,Cc1ccc(S(=O)(=O)Nn2c3c(cc(-c4nc5ccccc5s4)c2=O)CCCCCC3)cc1,110% (inactive)
13,CCCCC[C@@H]1Cc2cc(O)c(C(=O)O)c3c2[C@H](C[C@]2(OC[C@@H](CC(=O)[C@@](C)(CC)C(=O)OC)[C@@H]2C)O3)O1,110% (inactive)
14,CCN1C(=O)N(CC)C2C1NC(=S)N2/N=C/C=C/c1ccccc1 (stereo not given),3.7% (active)
15,C[C@@H]1O[C@@H](O[C@@H]2C[C@H](c3ccc4c(c3O)C(=O)C3=C(C4=O)[C@@]4(O)C(=O)C[C@](C)(O)C[C@@]4(O)C=C3)O[C@H](C)[C@H]2O)CC[C@@H]1O[C@H]1C[C@@H](O)[C@H](O)[C@@H](C)O1,106% (inactive)
16,O=C(O)c1ccc(-n2cc(/C=N/Nc3ccccc3F)c(-c3ccc(O)cc3)n2)cc1,78.3% (inactive)
17,O=c1c2ccccc2nc2n1Cc1nc3ccccc3c(=O)n1C2,90.6% (inactive)
18,CC[C@@H](C(=O)[C@@H](C)[C@@H](O)[C@H](C)[C@@H]1O[C@@H]([C@@H](CC)C(=O)O)CC[C@@H]1C)C1O[C@]2(C=CC(=O)[C@]3(CC[C@@](C)([C@H]4CC[C@](O)(CC)[C@H](C)O4)O3)O2)[C@H](C)C[C@@H]1C (stereo not given in full),18.9% (inactive)
19,O=C(CCl)Nc1ccc(Cc2ccc(NC(=O)CCl)cc2)cc1,-36.8% (active)
20,COc1ccc(CC(C)=C(c2ccc(OCCN3CCCCCC3)cc2)c2ccc(OCCN3CCCCCC3)cc2)cc1,-81.2% (active)
